EBV LMP1 NFkB: inhibitors of Epstein-Barr LMP1-induced NF-kappaB reporter | AID 504558 | actives 0.69% (n = 350,000) | LMP1-induced NF-kappaB luciferase reporter cells, luminescence | inhibition, % at 12.5 µM; in the data active = inhibition above about 41%;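 also: 0% = neutral control wells and 100% = reference inhibitor control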
TROY signal inh: blocks TROY-dependent signaling in reporter cells. Q293 LMP1-TROYcd NF-kB luciferase reporter, 4 h. actives 0.98% (n = 360,000). AID 1347056. inhibition, % at 10 µM;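 active = compounds whose plate-normalised and pattern-corrected inhibition of the luciferase reporter signal at the single screening dose is 50% or more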
EWS-Fli inh: inhibitors of EWS/Fli oncoprotein transcriptional activity; inhibition, % at 12.6 µM; actives 0.67% (n = 350,000); A673 NR0B1-luciferase reporter, viability-normalised; AID 651661;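 active = mean inhibition of at least 50% after viability correction, with every replicate also passing that limit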;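 also: firefly luciferase signal divided by Alamar Blue viability fluorescence both relative to DMSO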
LGR2 antag: inhibitors of bursicon-induced Drosophila LGR2 receptor cAMP signaling. inhibition, % at 9.99 µM. actives 0.35% (n = 380,000). AID 720647. HEK293 LGR2, CRE-luciferase, bursicon-stimulated, 4 h;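 active = drop in luminescence signal, shown as inhibition above about 50% in the replicate tests, limit read from the data, passing the limit was not always enough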;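 also: agonist challenge used bursicon conditioned medium at about half maximal strength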
PAX8 inh HTS: PAX8 transcriptional activity inhibition | RMG-I TPO-luciferase reporter, SteadyGlo, 24 h | inhibition, % at 12.6 µM | actives 1.2% (n = 360,000) | AID 652154;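 active = mean replicate inhibition at least 60% with every replicate also reaching 60%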;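 also: luciferase light reporting Pax8 driven TPO promoter activity; plate controls were median of neutral control wells for no effect and mitoxantrone controls for full effect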
TWEAK-Fn14 inh: inhibitors of TWEAK-Fn14 interaction signaling. TWEAK-stimulated Fn14 reporter cells, luciferase luminescence, 8 h. inhibition, % at 10 µM. actives 2% (n = 360,000). AID 1159606; in the data active = inhibition above about 50%
Active calls of the source: *; · = no result shown. Rows were chosen to be rich in hits. Some 3.1% of all compounds tested hit in one or more screens of this group.

SMILES	EBV LMP1 NFkB	TROY signal inh	EWS-Fli inh	LGR2 antag	PAX8 inh HTS	TWEAK-Fn14 inh
O=C(Cc1ccccc1)N1CC[C@H]2[C@H](CO)Nc3ccc(C4=CCCCC4)cc3[C@H]21	·	·	-3	-8	82*	·
CCOC(=O)N1CCN(S(=O)(=O)Cc2ccccc2)CC1	-3	0	·	-2	·	0
Cc1ccc(/C=C/C(=O)c2c(C)nc3ccccn23)cc1	-17	-35	·	·	·	52*
COc1cccc(-c2cc3nc(-c4ccccc4)cc(N4CCN(C(=O)c5ccoc5)CC4)n3n2)c1	8	29	21	2	68*	22
C[C@H](CO)N1C[C@H](C)[C@H](CN(C)C(=O)Nc2ccc(F)cc2)Oc2ccc(NC(=O)Nc3ccc(C(F)(F)F)cc3)cc2C1=O	·	·	3	3	·	·
CN(C)c1ccc2c(c1)[C@@H]1C[C@H](CC(=O)NCc3ccc(-c4ccccc4)cc3)O[C@@H](CO)[C@@H]1O2	·	·	4	1	14	·
Cc1cccc(C2(c3cccc(C)c3)CC2C(=O)Nc2ccc([N+](=O)[O-])cc2O)c1 (stereo unspecified)	39	60*	·	36	95*	74*
CC(C)NC(=O)NCC[C@H]1CC[C@H](NC(=O)CN(C)C)[C@H](CO)O1	·	·	9	3	-48	·
COc1cccc(-c2ccc(CC[C@H]3O[C@H]4CC[C@H](CO)O[C@H]4C[C@@H]3NS(C)(=O)=O)cc2)c1	·	·	-9	·	-5	·
Cn1c(NCC(O)c2ccccc2)nc2c1c(=O)n(Cc1ccc(Cl)cc1)c(=O)n2C (stereo unspecified)	0	13	·	8	·	20
COc1ccc(S(=O)(=O)N[C@@H]2CC[C@H](CCNC(=O)c3ccccc3F)O[C@@H]2CO)cc1	·	·	2	-8	0	·
C[C@@H]1CN([C@@H](C)CO)C(=O)c2cc(-c3ccncc3)cnc2O[C@H]1CN(C)Cc1ccc(F)cc1	·	·	2	-1	·	·
O=c1ccc(=O)n(-c2ccccc2)[nH]1	-1	-10	0	·	-10	-32
CC(C)c1nnc(NC(=O)c2nc(S(=O)(=O)Cc3ccc(F)cc3)ncc2Cl)s1	85*	29	·	-9	16	99*
COc1ccc(CN(C)C[C@@H]2Oc3ccc(NS(=O)(=O)c4ccccc4)cc3CC(=O)N([C@H](C)CO)C[C@H]2C)cc1	·	·	-8	1	·	·
CC1=C(C)CC(C(=O)N2CCN(Cc3ccccc3)CC2)C(C(=O)O)C1 (stereo unspecified)	65*	-10	·	·	-11	-5
CC(=O)Nc1ccc(C(=O)OCc2ccc(Cl)c(Cl)c2)cc1	-24	86*	·	-4	-19	94*
CCOC(=O)C1C(=O)C=C(c2ccc(C)cc2)CC1c1ccco1 (stereo unspecified)	48*	-34	·	·	-39	-10
COc1cccc(S(=O)(=O)N2CC3(CN(C(=O)Nc4cccc(F)c4)[C@H](CO)c4[nH]c5cc(OC)ccc5c43)C2)c1	·	·	7	31	·	·
Cc1ccc(S(=O)(=O)N(C)C[C@@H]2OCCCC[C@H](C)Oc3ccc(NC(=O)Cc4ccccc4)cc3C(=O)N([C@H](C)CO)C[C@@H]2C)cc1	·	·	6	-17	55	·
CC(=O)Nc1ccc(/C=C2\CCc3ccccc3C2=O)cc1	-22	71*	-2	-49	-117	76*
C=CC[C@@H](CC(=O)N(CCO)Cc1ccccc1)C(=O)N[C@H](COC(=O)[C@@H](CC=C)Cc1ccc(F)cc1)Cc1ccccc1	-4	31	-1	-3	46	19
Cc1ccc(-c2nc(=S)c3c(n2Cc2cccnc2)CC(C)(C)OC3)cc1	2	7	2	-8	14	74*
O=C(C[n+]1cc(-c2ccc(Br)cc2)n2c1CCCCC2)c1ccccc1	-8	11	15	14	75*	-7
CCC(=O)N(C)C[C@H]1Oc2ncc(-c3ccccc3C)cc2C(=O)N([C@H](C)CO)C[C@@H]1C	·	·	-5	-11	·	·
CC1=CC(C)(C)N2C(=O)C3(NCCc4c3[nH]c3ccccc43)c3cc(C)cc1c32 (stereo unspecified)	-2	-3	10	10	88*	-85
CC(C)N1C(=O)/C(=C\c2nc3ccccc3c(=O)[nH]2)c2ccccc21	-10	15	14	98*	·	68*
Oc1ccc(Cl)cc1C1=NNC(c2ccc(Cl)cc2)C1 (stereo unspecified)	-8	-46	·	-34	11	-7
COc1ccc(CC(=O)Nc2ccc(-c3cn4cccc(C)c4n3)cc2)cc1OC	-8	10	·	·	·	-14
CC(=O)N1c2ccccc2Oc2cc3ccccc3cc21	-24	-32	·	-49	-57	-37

Screening data from PubChem.
